# Test results from the supplement of paper PMC7366291.
# Counter-ions that a name gives are not always drawn. ± gives the standard deviation or the standard deviation of the averaged measurements.
# Key:
# Details in all cases: 25 µM; exposure: 24-48 hpf
# [1] = system: Danio rerio Tg(wt1b:EGFP) embryo, pronephros; assay: glomerular separation, fold change vs DMSO control; higher = glomeruli further apart (abnormal)
# In short: (§1)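 Using a Fiji macro, distances and angles were calculated from 16 reference points set by hand on maximum projections of pronephroi imaged dorsally (470 nm, 10 z-slices) in agarose-filled 96-well plates. The dechorionated Tg(wt1b:EGFP) zebrafish embryos had received 25 μM compound in 0.5% DMSO in HEPES-buffered E3 with 0.003% PTU from 24 to 48 hpf at 28.5°C. Values more than 2 SD from a feature's mean were excluded. Each feature appears as a fold change over the mean of DMSO-treated embryos from the same day.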
# [2] = system: Danio rerio Tg(wt1b:EGFP) embryo, pronephros; assay: glomerular width (mean of left and right), fold change vs DMSO control; higher = wider glomerulus
# In short: as §1
# [3] = system: Danio rerio Tg(wt1b:EGFP) embryo, pronephros; assay: fraction of imaged embryos annotated as normal kidney; higher = less nephrotoxic; extreme values may be limits of the assay
# In short: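 The read-out is the proportion of embryos in each treatment manually annotated as normal-kidney. Exposure ran from 24 to 48 hpf at 28.5°C in 12-well plates, using dechorionated Tg(wt1b:EGFP) zebrafish embryos in 5 mM HEPES-buffered E3 with 0.003% PTU, 0.5% DMSO and 25 μM compound. For imaging, larvae were anaesthetised with tricaine, positioned dorsally in agarose-filled 96-well plates and captured by widefield fluorescence (470 nm, 10 z-slices), with scoring done on maximum projections.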
# [4] = system: Danio rerio Tg(wt1b:EGFP) embryo, pronephros; assay: pronephric angle neck segment to proximal convoluted tubule (mean of left and right), fold change vs DMSO control; higher = larger pronephric angle
# In short: as §1
SMILES,glomerular separation [1],glomerular width [2],fraction of imaged embryos annotated as normal kidney [3],pronephric angle neck segment [4]
CN1C(C)(C)CCCC1(C)C [Pempidine tartrate],0.75 ± 0.25,1 ± 0.032,0.833,1.02 ± 0.068
Cc1cc(C(=O)NNCc2ccccc2)no1 [Isocarboxazid],1.01 ± 0.72,1.21 ± 0.067,0.25,1.382 ± 0.0021
CC1COc2c(N3CCN(C)CC3)c(F)cc3c(=O)c(C(=O)O)cn1c23 (stereo not drawn) [Ofloxacin],1.32 ± 0.67,1.043 ± 0.0041,0.833,1.06 ± 0.038
CCOC(=O)OC(C)OC1=C(C(=O)Nc2ccccn2)N(C)S(=O)(=O)c2ccccc21 (stereo not drawn) [Ampiroxicam],0.796 ± 0.29,1.1 ± 0.027,1,0.963 ± 0.018
O=c1[nH]c(=O)n([C@H]2C[C@H](O)[C@@H](CO)O2)cc1C(F)(F)F [Trifluridine],0.965 ± 0.28,0.9839 ± 0.0047,0.917,0.99 ± 0.013
CC1CCc2cc(F)cc3c(=O)c(C(=O)O)cn1c23 (stereo not drawn) [Flumequine],2.57 ± 1.2,1.05 ± 0.023,0.583,1.15 ± 0.046
NS(=O)(=O)c1cc2c(cc1Cl)NC(C(Cl)Cl)NS2(=O)=O (stereo not drawn) [Trichlormethiazide],0.873 ± 0.36,0.992 ± 0.012,0.75,0.899 ± 0.015
CC(C)(C)NC(=O)[C@H]1CC[C@H]2[C@@H]3CC[C@H]4NC(=O)C=C[C@]4(C)[C@H]3CC[C@]12C [Finasteride],0.797 ± 0.34,0.937 ± 0.018,0.917,1.04 ± 0.023
CC(C)c1nc(CN(C)C(=O)N[C@H](C(=O)N[C@@H](Cc2ccccc2)C[C@H](O)[C@H](Cc2ccccc2)NC(=O)OCc2cncs2)C(C)C)cs1 [Ritonavir],1.18 ± 0.61,0.961 ± 0.094,1,1.02 ± 0.033
CC(C(=O)O)c1ccc2c(c1)Cc1cccnc1O2 (stereo not drawn) [Pranoprofen],0.724 ± 0.18,0.956 ± 0.035,0.583,1.049 ± 0.01
Cc1cccc(C)c1NC(=O)C(C)N (stereo not drawn) [Tocainide hydrochloride],1.08 ± 0.37,0.975 ± 0.0083,1,0.941 ± 0.048
C[C@]1(Cn2ccnn2)[C@H](C(=O)O)N2C(=O)C[C@H]2S1(=O)=O [Tazobactam],0.923 ± 0.63,1.07 ± 0.018,0.75,0.985 ± 0.018
CC1CNc2c(cccc2S(=O)(=O)N[C@@H](CCCNC(=N)N)C(=O)N2CC[C@@H](C)C[C@@H]2C(=O)O)C1 (stereo partly drawn) [Argatroban],1.4 ± 1,0.949 ± 0.041,0.909,0.997 ± 0.04
NC1CCN(c2c(F)cc3c(=O)c(C(=O)O)cn(C4CC4)c3c2Cl)C1 (stereo not drawn) [Clinafloxacin],1.2 ± 0.45,1.03 ± 0.087,1,0.962 ± 0.038
Cc1ccnc2c1NC(=O)c1cccnc1N2C1CC1 [Nevirapine],1.13 ± 0.48,1.02 ± 0.016,0.917,1.03 ± 0.048
CC(=O)Oc1ccccc1C(=O)O [Acetylsalicylic acid],1.2 ± 0.37,0.951 ± 0.019,0.917,1.01 ± 0.018
COc1ccc(CC(C)NCC(O)c2ccc(O)c(NC=O)c2)cc1 (stereo not drawn) [Formoterol fumarate],0.928 ± 0.31,0.97 ± 0.051,0.917,1.05 ± 0.034
CC1=C(CC(=O)O)c2cc(F)ccc2/C1=C\c1ccc([S+](C)[O-])cc1 (stereo not drawn) [Sulindac],0.735 ± 0.15,0.8774 ± 0.0075,0.667,1.0374 ± 0.00064
O=C1NCCN1CCN1CCC(c2cn(-c3ccc(F)cc3)c3ccc(Cl)cc23)CC1 [Sertindole],1.45 ± 0.59,1.08 ± 0.022,0.833,0.949 ± 0.071
CC(C)(C)NC[C@H](O)COc1ccccc1C1CCCC1 [Penbutolol sulfate],0.661 ± 0.15,0.988 ± 0.02,0.917,1.02 ± 0.02
CCCCC(C)(O)C/C=C/[C@H]1[C@H](O)CC(=O)[C@@H]1CCCCCCC(=O)OC (mixture of isomers) [Misoprostol],0.763 ± 0.35,0.959 ± 0.024,1,0.985 ± 0.04
Brc1c(NC2=NCCN2)ccc2nccnc12 [Brimonidine L-Tartrate],0.614 ± 0.22,1.11 ± 0.043,1,0.993 ± 0.1
CN(C)C(=N)NC(=N)N [Metformin hydrochloride],0.804 ± 0.19,0.93 ± 0.035,0.833,1.08 ± 0.042
CN(C)[C@@H]1C(O)=C(C(N)=O)C(=O)[C@@]2(O)C(O)=C3C(=O)c4c(O)cccc4[C@@](C)(O)[C@H]3[C@H](O)[C@@H]12 [Oxytetracycline dihydrate],1.22 ± 0.44,0.955 ± 0.036,0.909,0.9153 ± 0.0078
CCN(CC)C(=O)N1CCN(C)CC1 [Diethylcarbamazine citrate],0.96 ± 0.28,0.958 ± 0.028,0.909,1.05 ± 0.02
Cc1ccnc(NS(=O)(=O)c2ccc(N)cc2)n1 [Sulfamerazine],0.775 ± 0.22,1.03 ± 0.011,0.909,0.974 ± 0.085
CC(=O)N1CCN(c2ccc(OCC3COC(Cn4ccnc4)(c4ccc(Cl)cc4Cl)O3)cc2)CC1 (stereo not drawn) [Ketoconazole],0.931 ± 0.28,1.01 ± 0.082,0.75,0.994 ± 0.04
